Source: PubChem BioAssay (Tox21)
“And” between values parts separate entries of the source, which are not always exact repeats. Equal entries are not always repeated. Inconclusive results are not listed. A number with no mark means an inactive call. The source made the active and inactive calls. The call rests on the fitted dose curve; in most records, active means well fitted activation curve with a large enough effect; inconclusive means small, poorly fitted or top-dose-only effect; inactive means flat fitted curve, though single readings scatter. Residues, ends and D or L forms follow the SMILES beside them.

Assay: qHTS assay to identify small molecule phospholipidosis (PLD) inducers (AID 1259344)
Conditions: HepG2 phospholipidosis, LipidTOX Red imaging, 24 h; series mostly up to 38.3 µM; PLD induction: at the top concentration
In short: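 HepG2 cells on collagen I, attached 4 h at 37 C, were co-treated with compound and LipidTOX Red dye for 24 h at 37 C, then fixed with paraformaldehyde plus Hoechst 33342 and imaged by high-content microscopy for phospholipid accumulation.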
On the % scale 0 is the no-effect control and ±100 the full control effect.

| SMILES | PLD induction | Potency |
| --- | --- | --- |
| O=C1c2ccccc2-c2n[nH]c3cccc1c23 | -0.308% | – |
| C/C(=C\C(=O)OCCCCCCCCC(=O)O)C[C@@H]1OC[C@H](C[C@@H]2O[C@H]2[C@@H](C)[C@H](C)O)[C@@H](O)[C@H]1O | -0.0634% | – |
| CCOC(=O)[C@H](CCc1ccccc1)N[C@@H](C)C(=O)N1[C@H](C(=O)O)C[C@H]2CCCC[C@@H]21 | – | inactive |
| O=C(O)COc1ccc(C(=O)c2cccs2)c(Cl)c1Cl | – | inactive |
| C=C1C(=C/C=C2\CCC[C@]3(C)[C@@H]([C@H](C)CCCC(C)C)CC[C@@H]23)C[C@@H](O)C[C@@H]1O | 1.32% | – |
| C/C=C/C1=C(C(=O)O)N2C(=O)[C@@H](NC(=O)[C@H](N)c3ccc(O)cc3)[C@H]2SC1 | -0.389% | – |
| O=C(O)/C=C/C(O)c1ccc(Cl)cc1 (stereo unspecified) | -0.396% | – |
| Cc1ncc(C[n+]2csc(CCOP(=O)(O)O)c2C)c(N)n1 | 0.149% | – |
| CC/C=C\C/C=C\C/C=C\C/C=C\C/C=C\CCCC(=O)O | -0.22% | – |
| O=S(=O)(O)CC(S)CS (stereo unspecified) | 0.379% | – |
| CC(C)=CCC/C(C)=C/CC/C(C)=C/CC/C(C)=C/CC1=C(C)C(=O)c2ccccc2C1=O | – | inactive |
| CCN(CC)C(=O)c1cccnc1 | -0.138% | – |
| CO[C@H](C(=O)[C@@H](O)[C@@H](C)O)C1Cc2cc3cc(O[C@H]4C[C@@H](O[C@H]5C[C@@H](O)[C@H](O)[C@@H](C)O5)[C@@H](O)[C@@H](C)O4)c(C)c(O)c3c(O)c2C(=O)[C@H]1O[C@H]1C[C@@H](O[C@H]2C[C@@H](O[C@H]3C[C@](C)(O)[C@H](O)[C@@H](C)O3)[C@H](O)[C@@H](C)O2)[C@H](O)[C@@H](C)O1 (stereo partly specified) | -1.89% | – |
| CCC[C@@H]1C[C@@H](C(=O)N[C@@H]([C@H]2O[C@H](SC)[C@H](OP(=O)(O)O)[C@@H](O)[C@H]2O)[C@H](C)Cl)N(C)C1 | – | inactive |
| C(=C\c1ccncc1)/c1ccccc1 | – | inactive |
| CC(=O)NC[C@H]1CN(c2ccc(N3CCOCC3)c(F)c2)C(=O)O1 | -0.351% | – |
| C[C@@H]1C(=O)NC2=Nc3cccc(Cl)c3CN21 | 0.0716% | – |
| Nc1c(CC(=O)O)cccc1C(=O)c1ccccc1 | -2.85% [at 7.66 µM] and -2.33% [at 7.66 µM] | – |

| SMILES | PLD induction | Potency |
| --- | --- | --- |
| O=C(O)Cc1nn(Cc2ccc(Br)cc2F)c(=O)c2ccccc12 | -1.23% | – |
| O=c1[nH]c(=O)n([C@H]2C[C@H](O)[C@@H](CO)O2)cc1/C=C/Br | -1.81% | – |
| CCCn1c(=O)[nH]c(=O)c2[nH]cnc21 | -0.81% | – |
| CN1[C@@H](CC(=O)c2ccccc2)CCC[C@H]1C[C@H](O)c1ccccc1 | 1.89% | – |
| O=C(O)CC(O)(CC(=O)O)C(=O)O | -0.895% [at 1.53 µM] | – |
| CNC(=O)OCc1cccc(COC(=O)NC)n1 | -0.816% | – |
| CC[C@@H](C)[C@H](N)C(=O)O | -0.598% | – |
| NC(N)=NCc1cccc(I)c1 | – | inactive |
| CC[C@H]1OC(=O)C[C@@H](O)[C@H](C)[C@@H](O[C@@H]2O[C@H](C)[C@@H](O)[C@H](N(C)C)[C@H]2O)[C@@H](CCN2C[C@H](C)C[C@H](C)C2)C[C@@H](C)C(=O)/C=C/C(C)=C/[C@@H]1CO[C@@H]1O[C@H](C)[C@@H](O)[C@@H](OC)[C@H]1OC | 0.424% | – |
| C=C1[C@H](CO)[C@@H](O)C[C@@H]1n1cnc2c(=O)[nH]c(N)nc21 | 2.21% | – |
| CC(C)Cc1ccc([C@H](C)C(=O)O)cc1 | -6.28% | – |
| CO/N=C(\C(=O)N[C@@H]1C(=O)N2C(C(=O)[O-])=C(C[n+]3cccc4c3CCC4)CS[C@H]12)c1csc(N)n1 | -0.257% | – |
| CC(C)[C@H](NC(=O)[C@H](CC(=O)O)NC(=O)[C@H](CCCCN)NC(=O)[C@@H](N)CCCN=C(N)N)C(=O)N[C@@H](Cc1ccc(O)cc1)C(=O)O (H-RKDVY-OH) | -0.269% | – |
| CCCCCCCCCCCCCCCC[n+]1ccccc1 | -1.54% | – |
| C[C@H](Cc1ccc(O)c(O)c1)[C@@H](C)Cc1ccc(O)c(O)c1 | -1.08% | – |
| CSCC[C@H](NC(=O)[C@H](Cc1ccc(OS(=O)(=O)O)cc1)NC(=O)[C@@H](N)CC(=O)O)C(=O)NCC(=O)N[C@@H](Cc1c[nH]c2ccccc12)C(=O)N[C@@H](CCSC)C(=O)N[C@@H](CC(=O)O)C(=O)N[C@@H](Cc1ccccc1)C(N)=O | – | inactive |
| FC(F)(F)C(F)(F)C(F)(F)C(F)(F)C(F)(F)F | 0.286% | – |
| CO[C@H]1C[C@@H]2CC[C@@H](C)[C@@](O)(O2)C(=O)C(=O)N2CCCC[C@H]2C(=O)O[C@H]([C@H](C)C[C@@H]2CC[C@@H](O)[C@H](OC)C2)CC(=O)[C@H](C)C=C(C)[C@@H](O)[C@@H](OC)C(=O)[C@H](C)C[C@H](C)/C=C/C=CC=C1C | – | inactive |
